Several values for one entry are separate records, joined by “and”; a condition that tells them apart may be missing. Identical values can stand only once. Records with an inconclusive call do not appear. Where a call stands in place of a potency, no number is given. Activity calls are given as the source filed them. The call rests on the fitted dose curve; in most records, active means well fitted cell-killing curve with a large enough effect in the repeat runs; inconclusive means weak or mixed curves, or effect the other way; inactive means no such curve, though single readings can be large or run the other way.
Experiment: qHTS assay to identify small molecule antagonists of the sonic hedgehog signaling (Shh) pathway - cell viability counter screen (AID 1259367); further: nearly all actives have a fitted effect of over 55% in size
Conditions: NIH/3T3 Gli1-Luc viability, CellTiter-Fluor, 24 h; series mostly up to 92.4 µM
Description: National Center for Advancing Translational Sciences [NCATS]
NIH Chemical Genomics Center [NCGC]
U.S. Environmental Protection Agency [EPA]
National Institutes of Environmental Health Sciences [NIEHS]
National Toxicology Program [NTP]
U.S. Food and Drug Administration [FDA]
The sonic hedgehog (Shh) pathway is essential for normal embryonic development. Dysregulation of the Shh pathway can cause severe developmental defects in organs. Therefore chemicals that interfere with the pathway are potential developmental toxicants. A cell line designated 3T3Gli1-Luc (DMB/OARSA/CFSAN/FDA, Laurel, MD), a NIH/3T3 derived clone containing stably integrated Gli1-Luc reporter is used to detect chemical interference of the Shh pathway, by changes in the expression of the firefly Luc gene under the control of the Gli1 transcriptional response element. This cell line was used to screen Tox21 libraries for identifying and prioritizing the potential developmental toxicants that interfere Shh pathway. Conditioned medium-stimulated mode was used to screen for chemicals inhibiting Shh signaling. The cytotoxicity of the compounds was tested in parallel by measuring the cell viability using CellTiter-Fluor assay system (Promega, Madison, WI) in the same wells.
Tox21 Assay Protocol Summary:
3T3 Gli1-Luc cells were dispensed at 2,000 per well in 5uL of culture medium into white solid bottom 1536-well plates (Greiner Bio-One, Monroe, NC) using a Multidrop Combi (Thermo Scientific, Waltham, MA) dispenser. The assay plates were incubated at 37 C and 5% CO2 for 4hr, and then 23nL of compounds dissolved in DMSO and positive control were transferred using a Pintool station (Wako, San Diego, CA). The compound transfer was followed by the addition of 1ul conditioned medium or assay buffer using two separate tips of Flying Reagent Dispenser (FRD, Aurora Discovery, San Diego, CA). The assay plates were incubated at 37C and 5% CO2 for 24hr. For viability read, after 23hr of compound treatment, 1uL of CellTiter-Fluor reagent (Promega Corporation, Madison, WI) was added to each well of the assay plates using Flying Reagent Dispenser (FRD, Aurora Discovery, San Diego, CA) and incubated the assay plates at 37C for 1hr. The fluorescence signal was quantified using a ViewLux plate reader (Perkin Elmer, Shelton, CT).
Potency means the concentration at half of the fitted maximal effect.

| Compound | Potency |
| --- | --- |
| Cn1[nH]nnc1=S | inactive |
| C[C@H]1CC[C@@H]2[C@@H](C)[C@H]3[C@H](C[C@H]4[C@@H]5CC=C6CC(O[C@@H]7O[C@H](CO)[C@H](O)[C@H](O[C@@H]8O[C@H](CO)[C@@H](O)[C@H](O)[C@H]8O)[C@H]7O[C@H]7O[C@@H](C)[C@H](O)[C@@H](O)[C@H]7O)CC[C@]6(C)[C@H]5CC[C@]34C)N2C1 (stereo not given in full) | inactive |
| CCCCCCCCCCCCCCCC[n+]1ccccc1 | 50.8 µM (active) and 61.1 µM (active) and 60.3 µM (active) |
| C[C@@H]1O[C@@H](O[C@H]2C[C@@H](O)[C@]3(CO)[C@H]4[C@H](O)C[C@]5(C)[C@@H](C6=CC(=O)OC6)CC[C@]5(O)[C@@H]4CC[C@]3(O)C2)[C@H](O)[C@H](O)[C@H]1O | inactive |
| CC1CCC(C(C)C)C(OC(=O)c2ccccc2N)C1 (stereo not given) | inactive |
| NNC(=O)c1ccccc1 | 39.6 µM (active) |
| C[C@@H](Oc1ccc(Cl)cc1Cl)C(=O)O | inactive |
| COS(=O)(=O)c1ccc(C)cc1 | inactive |
| COc1ccc(N)cc1N | 15.8 µM (active) and 33 µM (active) |
| CCCN(CCC)CCc1c[nH]c2ccccc12 | inactive |
| CC(C)[C@H](C(=O)OC(C#N)c1cccc(Oc2ccccc2)c1)c1ccc(OC(F)F)cc1 (stereo not given in full) | inactive |
| ClCc1ccc(Cl)cc1Cl | inactive |
| Fc1cccc(Cl)c1CCl | inactive |
| CCCCCCCCCC[N+](C)(C)CCCCCCCCCC | 13.7 µM (active) |
| COP(=O)(CCC(=O)NCO)OC | inactive |
| CCN(CC)C(=S)[S-].CCN(CC)C(=S)[S-].[Zn+2] | 1.08 µM (active) |
| NC(=O)CCl | inactive |
| Clc1ccc(C(c2ccc(Cl)cc2)C(Cl)(Cl)Cl)cc1 | inactive |
| CCC(C)(C)C(=O)OC1=C(c2ccc(Cl)cc2Cl)C(=O)OC12CCCCC2 | inactive |
| Cc1cc(N=Nc2ccccc2C)ccc1N | 27.3 µM (active) and 30.6 µM (active) |

| Compound | Potency |
| --- | --- |
| COCC(=O)N(c1c(C)cccc1C)[C@H](C)C(=O)OC | inactive |
| Nc1ccccc1C(=O)OC/C=C/c1ccccc1 | inactive |
| CCc1ccccc1C | inactive |
| O=C1C=CC(=O)c2ccccc21 | 15.4 µM (active) |
| CC(C)CC(C)N (stereo not given) | inactive |
| Cc1cc(C(C)(C)c2cc(C)c(O)c(C)c2)cc(C)c1O | inactive |
| CCCCOP(=O)(CCCC)OCCCC | inactive |
| BrCC(Br)c1ccccc1 (stereo not given) | inactive |
| Cc1cc(C)cc(OP(=O)(Oc2cc(C)cc(C)c2)Oc2cc(C)cc(C)c2)c1 | inactive |
| Cc1ccc(C(=O)Cl)cc1 | inactive |
| CC1(C)[C@H](C(=O)O[C@H](C#N)c2cccc(Oc3ccccc3)c2)[C@@H]1/C=C(\Cl)C(F)(F)F | inactive |
| O=c1oc2ccccc2c(O)c1Cc1c(O)c2ccccc2oc1=O | inactive |
| CN(C)C1CSSSC1 | inactive |
| c1ccc2cc3c(cc2c1)-c1cccc2cccc-3c12 | inactive |
| CN(CCCC(=O)c1cccnc1)N=O | inactive |
| CC(C)(C)C(O)C(Oc1ccc(-c2ccccc2)cc1)n1cncn1 (stereo not given) | 24.3 µM (active) |
| Oc1ccccc1Br | inactive |
| O=c1[nH]c2ccccc2n1C1CCN(CCCC(c2ccc(F)cc2)c2ccc(F)cc2)CC1 | inactive |
| COc1cccc2c1C(=O)c1c(O)c3c(c(O)c1C2=O)C[C@@](O)(C(=O)CO)CC3OC1CC(N2CCOC(OC)C2)C(O)C(C)O1 (stereo not given in full) | 0.168 µM (active) |
| COc1ccc([N+](=O)[O-])cc1O | inactive |
